Screening results (PubChem BioAssay)
Cruzain Triton – cruzain (T. cruzi) inhibition with detergent. P25779. purified cruzain, Z-FR-AMC fluorescence, 0.01% Triton. Potency, µM, inactives show max response, negative = inhibition, actives largely listed as inhibitors. 200,000 compounds, 0.43% hits;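 note: plate controls were neutral wells for no effect and buffer without enzyme for full effect; nearly all actives have a fitted effect of over 40% in size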
Target sequence (P25779 123-467 limits assumed): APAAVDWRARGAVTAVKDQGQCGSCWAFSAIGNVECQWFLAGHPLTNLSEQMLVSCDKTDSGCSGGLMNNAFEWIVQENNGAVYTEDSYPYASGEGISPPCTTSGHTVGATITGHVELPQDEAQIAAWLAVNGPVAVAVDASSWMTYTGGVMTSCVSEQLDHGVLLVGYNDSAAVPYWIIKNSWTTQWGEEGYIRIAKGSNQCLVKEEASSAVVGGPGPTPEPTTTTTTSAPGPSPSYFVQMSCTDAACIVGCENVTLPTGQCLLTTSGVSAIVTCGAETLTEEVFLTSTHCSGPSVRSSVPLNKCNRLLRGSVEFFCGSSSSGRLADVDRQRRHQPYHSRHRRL
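Detergent-containing arm of a paired screen for aggregation-based inhibition: 0.01% Triton X-100 present. Cruzain at 1.5 nM cleaved 2 uM Z-FR-AMC at pH 5.5 with 5 mM DTT; AMC fluorescence gain over 60 s measured activity.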
Cruzain noTriton – inhibitors of Trypanosoma cruzi cruzain without detergent | P25779 | purified cruzain, Z-FR-AMC fluorescence, no detergent | Potency, µM, inactives show max response, negative = inhibition, actives largely listed as inhibitors | 200,000 compounds, 2.3% hits | AID 1476;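 note: plate controls were enzyme without inhibitor for no effect and buffer without enzyme for full effect; nearly all actives have a fitted effect of over 40% in size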
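Purified cruzain at 1.5 nM, pre-incubated 15 min with compound at room temperature in 100 mM sodium acetate pH 5.5, 5 mM DTT, 0.00005% Triton X-100. Reaction started with 2 uM Z-FR-AMC; AMC fluorescence increase over 60 s gives rate.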
* = called active by the depositor; ? = inconclusive. In the library only some 2.6% were active in any assay of this set; here they are far more common. Calls come from the whole dose curve; as a rule, active = well fitted curve in the direction sought with a large enough effect; inconclusive = small, poorly fitted or top-dose-only effect, or another doubt; inactive = no such curve, though single readings can be large; an effect the other way counts as inactive or inconclusive. Potency is the fitted concentration of half-maximal effect.

SMILES	Cruzain Triton	Cruzain noTriton
C/C(=N\NC(=O)c1cc(Cl)ccc1O)c1ccc(Br)s1	-6%	10µM*
Cc1ccc(C(=O)c2sc(Nc3ccccc3)c(C#N)c2N)cc1	-5%	8%
CC(=O)NCCCc1nc2ccccc2n1Cc1ccc(C)cc1	3%	2%
CC(C)c1ccccc1NC(=O)COC(=O)CCN1C(=O)/C(=C\C=C\c2ccccc2)SC1=S	-11%	16µM*
COC(=O)c1c(NC(=O)Cc2coc3cc(C)ccc23)sc2c1CCCC2	-4%	-25%
Cc1ccccc1CCNC(=O)c1ccc2c(c1)c(C)c(C)n2Cc1ccccc1	3%	20µM*
Cc1cccc(N2CCN(C(=O)c3noc4c3CCCCC4)CC2)c1C	-6%	7%
CCSc1nc2c([nH]c3ccccc32)c(=O)n1-c1cccc(OC)c1	-8%	3%
CCCCC(C)(C)[C@H](O)/C=C/[C@H]1[C@H](O)CC(=O)[C@@H]1C/C=C\CCCC(=O)O	7%	11%
CCCCc1ccc(NC(=O)OC)cc1	-2%	4%
Cc1ccc(C)c(NC(=O)C2CCCN2S(=O)(=O)c2ccc3c(c2)CCCC(=O)N3)c1 (stereo not drawn)	0%	12%
COc1ccccc1C(=O)Nc1ccc(S(=O)(=O)Nc2ncccn2)cc1	-2%	20%
COc1ccc(NCc2cc3cc4c(cc3n(CC(=O)Nc3ccc(C)cc3C)c2=O)OCO4)cc1	-7%	?
Cc1ccc(N(C(=O)Cn2nnc(-c3ccc(C)o3)n2)C(C(=O)NC2CCCC2)c2ccco2)cc1 (stereo not drawn)	6%	25µM*
CN(C)c1nc(Nc2ccccc2)nc(N(C)C)n1	-3%	2%
CCCCn1cnc2cc(NCc3ccccc3Cl)ccc21	-21%	-18%
Cc1cc(Br)c(Cl)cc1NC(=O)CN1C(=O)C2C3CC(c4ccccc4)C(C3)C2C1=O (stereo not drawn)	-6%	13µM*
COc1ccc(C2C(C(C)=O)=C(C)N=c3s/c(=C/c4ccc5c(c4)OCO5)c(=O)n32)cc1 (stereo not drawn)	-6%	10µM*
CCCS(=O)(=O)c1c(S(=O)(=O)CCC)c2cc(C(C)(C)C)ccn2c1C(=O)c1ccc(C)cc1	-1%	4%
Nc1nnc(SCC(=O)c2ccccc2)s1	2%	-10%
Cc1ccc(CSc2cn(CC(=O)N3CCCCC3)c3ccccc23)cc1	-9%	3%
Cc1ccc(C)c(NC(=O)CSc2nncn3c2cc2sccc23)c1	-1%	6%
COCc1cc(C)nc(OCC(=O)N/N=C/c2cc(C)n(-c3c(C)cccc3C)c2C)c1C#N	-3%	10%
COC(=O)c1sc(NC(=O)COc2cccc3ccccc23)nc1C	5%	?
Cc1ccc(NC(=O)c2oc3ccccc3c2NC(=O)c2cc3ccccc3o2)cc1	0%	?
SMILES	Cruzain Triton	Cruzain noTriton
COc1cccc(C(=O)NCC(=O)OCC(=O)Nc2cc(OC)c([N+](=O)[O-])cc2C)c1	22µM*	?
O=C(Nc1nnc(CCS(=O)(=O)c2ccc3ccccc3c2)s1)c1cccs1	-1%	?
CC[C@]1(OC(=O)CN)C(=O)OCc2c1cc1n(c2=O)Cc2cc3ccccc3nc2-1	-2%	4%
CCCc1cc(=O)oc2cc(C)c(CN3CCCC3)c(O)c12	-15%	9%
CCCOc1ccc(-c2nc(C#N)c(N3CCc4ccccc4C3)o2)cc1	25µM*	-92%
Cc1ccc(/C=C(\NC(=O)c2ccccc2)C(=O)OCc2ccccc2)cc1	7.9µM*	?
COc1cc(C(=O)NCc2ccc3c(c2)CCN3C(=O)c2ccc(Cl)cc2)cc(OC)c1OC	-3%	?
N#Cc1ccc(C23CC4(C2)[C@H](CN(Cc2ccc(-c5ccccc5)cc2)[C@@H]4c2ccccc2)C3c2ccccc2)cc1 (stereo partly drawn)	-4%	13µM*
CC(C)c1ccc(N2C(=O)CS(=O)(=O)C23C(=O)N(Cc2cccc(F)c2)c2ccccc23)cc1 (stereo not drawn)	-3%	2.5µM*
Cc1ccc(Cl)cc1NC(=O)c1ccc(NC(=O)N2CCSc3ncccc32)cc1	-10%	-3%
CC(=O)N1CCc2cc(Br)cc(S(=O)(=O)NCCc3cccc(C)c3)c21	-4%	2%
CCc1ccc2occ(CC(=O)NCc3ccccc3)c2c1	-9%	4%
COc1cc(C)ccc1OCCOc1c(Cl)cc(Cl)cc1Cl	-1%	-1%
CCc1cccc(NC(=O)CC(c2ccc(OC)cc2)N2Cc3ccccc3C2=O)c1 (stereo not drawn)	-6%	-1%
Cc1cc(C)nc(SCc2cc(=O)c(OC(=O)c3ccco3)co2)n1	25µM*	?
CCOc1ccc(NC(=O)CSc2nc(C)c(C(=O)Nc3ccccc3)c(-c3ccc(Cl)cc3)c2C#N)cc1	-4%	-21%
C=C1CCC2C(CC2(C)C)C(=O)CCC1O (stereo not drawn)	5%	6%
COc1ccc(N2C(=O)CSC23C(=O)N(Cc2ccccc2F)c2ccccc23)cc1Cl (stereo not drawn)	-8%	?
CN(C)S(=O)(=O)c1cccc(NC(=O)c2cc(-c3cccs3)nc3ccccc23)c1	-4%	16µM*
COc1cccc(OCCCn2cc(/C=C3/C(=N)N4C=C(C)SC4=NC3=O)c3ccccc32)c1	-2%	13µM*
Cc1ccc(C(=O)NCC(=O)OCC(=O)Nc2ncc(C(F)(F)F)cc2Cl)cc1	7.1µM*	6.3µM*
CCOC(=O)CC1c2cc(OCC)c(OCC)cc2CCN1C(=O)Nc1cccc(Cl)c1 (stereo not drawn)	-7%	?
COc1ccccc1-n1c(SCC(=O)c2ccc(O)cc2O)nc2cc([N+](=O)[O-])ccc21	-2%	13µM*
COc1ccc(/C=C(\C#N)C(=O)OCC(=O)NCc2ccccc2)cc1	-10%	32µM*
O=C(CSc1nc2ccccc2s1)N1c2ccccc2Sc2ccccc21	2%	16µM*
SMILES	Cruzain Triton	Cruzain noTriton
O=C(O)CSc1nnc(-c2cccs2)n1-c1ccc(Cl)cc1	-2%	-8%
O=C(NCCc1ccc(Cl)cc1)c1ccc2c(c1)N(Cc1ccccc1F)C(=O)c1ccccc1S2(=O)=O	1%	?
CC(C)=C(C#N)c1nc2ccccc2s1	-7%	-5%
Nc1ccc2oc(Cc3ccc(Cl)cc3)nc2c1	-5%	?
CCOc1c(Cl)cc(/C=N/NC(N)=S)cc1OC	2.5µM*	0.5µM*
Cn1c(=O)cnc2cnc(Nc3ccccc3)nc21	-6%	25µM*
Cc1ccc(C(CC(=O)Nc2ccc(F)c(Cl)c2)N2Cc3ccccc3C2=O)cc1 (stereo not drawn)	-1%	-17%
Cc1ccc(C(=O)NCC(=O)OCC(=O)c2ccc3c(c2)OCCO3)cc1C	13µM*	13µM*
COc1ccc(OC)c(C(=O)c2ccc(C(=O)Nc3cccc4ccccc34)cc2)c1	-4%	25µM*
COc1ccc2c(c1)CC(NC(=O)Nc1ccc(NC(C)=O)cc1)CO2 (stereo not drawn)	2%	1%
COCCNc1ccc(-c2nc(-c3ccco3)no2)cc1[N+](=O)[O-]	-3%	3.2µM*
Nc1c(C(=O)c2ccccc2)sc2snc(SCC(=O)c3ccccc3)c12	-28%	13µM*
